PMC7862700, “An all-to-all approach to the identification of sequence-specific readers for epigenetic DNA modifications on cytosine”

What was measured:
Assay in all cases: DAPPL (digital affinity profiling via proximity ligation, sequencing); 10 mM Tris-HCl pH 7.5, 50 mM NaCl, 1 mM DTT, 4% glycerol, room temperature, 30 min; GST-TFs on glutathione beads, 16-mer random dsDNA library, 0.1% formaldehyde crosslink after washing; high values mean tight binding
Settings in all cases: protein: recombinant; tags: N-terminal GST; dsDNA, one strand shown
[1] = biological target: T1, FLI1 (Homo sapiens, UniProt Q01543 1-452)
T1 sequence: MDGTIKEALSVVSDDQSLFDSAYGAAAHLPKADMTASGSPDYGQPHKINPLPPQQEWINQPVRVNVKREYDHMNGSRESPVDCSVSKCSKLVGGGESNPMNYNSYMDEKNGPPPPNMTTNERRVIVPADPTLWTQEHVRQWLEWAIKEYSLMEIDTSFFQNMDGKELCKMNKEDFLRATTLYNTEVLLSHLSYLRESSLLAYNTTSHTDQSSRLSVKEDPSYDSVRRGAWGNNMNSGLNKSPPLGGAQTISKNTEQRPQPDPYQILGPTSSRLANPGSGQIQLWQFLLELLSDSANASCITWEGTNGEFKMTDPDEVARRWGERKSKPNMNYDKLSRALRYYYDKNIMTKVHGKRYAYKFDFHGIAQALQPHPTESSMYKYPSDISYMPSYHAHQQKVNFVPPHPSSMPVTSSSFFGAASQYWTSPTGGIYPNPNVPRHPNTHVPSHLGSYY
Method in brief: (§1)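 Binding signal is each hexamer's read frequency for a factor divided by its frequency in the tag-only sample. The factors were GST-fused human transcription factors from yeast, captured on glutathione beads, DNA-barcoded and pooled with that sample. Pools were incubated with 200 nmole of a random double-stranded 16-mer DNA library in Tris/NaCl/DTT/glycerol buffer at room temperature for 30 min, then washed, crosslinked with 0.1% formaldehyde, proximity-ligated with BsaI/T4 ligase (1 h, 37 °C), PCR-amplified and sequenced on an Illumina NextSeq500.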

[2] = biological target: T2, ELK1 (Homo sapiens, UniProt P19419 1-428)
T2 sequence: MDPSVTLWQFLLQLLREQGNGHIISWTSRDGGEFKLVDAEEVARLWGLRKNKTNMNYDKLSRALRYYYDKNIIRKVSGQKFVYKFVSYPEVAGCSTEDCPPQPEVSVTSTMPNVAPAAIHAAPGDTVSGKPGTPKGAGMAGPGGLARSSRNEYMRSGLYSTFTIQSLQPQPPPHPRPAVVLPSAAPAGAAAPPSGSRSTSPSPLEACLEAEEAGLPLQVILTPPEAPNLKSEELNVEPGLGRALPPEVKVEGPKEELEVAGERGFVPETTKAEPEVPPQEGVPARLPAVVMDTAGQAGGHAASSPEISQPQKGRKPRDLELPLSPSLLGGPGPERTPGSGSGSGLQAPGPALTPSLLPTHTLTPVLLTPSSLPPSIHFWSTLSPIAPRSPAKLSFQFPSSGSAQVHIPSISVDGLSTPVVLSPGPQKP
Method in brief: as §1

[3] = biological target: T3, GABPA (Homo sapiens, UniProt Q06546 1-454)
T3 sequence: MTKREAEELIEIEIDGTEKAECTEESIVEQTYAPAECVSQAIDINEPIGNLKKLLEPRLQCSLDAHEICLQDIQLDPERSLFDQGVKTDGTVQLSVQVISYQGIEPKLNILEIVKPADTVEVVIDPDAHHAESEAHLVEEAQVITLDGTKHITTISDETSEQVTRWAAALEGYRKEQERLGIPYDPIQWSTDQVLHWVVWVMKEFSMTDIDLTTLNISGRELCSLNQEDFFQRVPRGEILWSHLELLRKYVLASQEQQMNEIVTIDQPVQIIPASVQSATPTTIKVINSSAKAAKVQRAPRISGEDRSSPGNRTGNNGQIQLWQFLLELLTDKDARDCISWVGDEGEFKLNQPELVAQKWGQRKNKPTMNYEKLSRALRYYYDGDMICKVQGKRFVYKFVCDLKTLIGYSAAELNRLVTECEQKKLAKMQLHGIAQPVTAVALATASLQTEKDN
Method in brief: as §1

[4] = biological target: T4, ERG (Homo sapiens, UniProt P11308 1-479)
T4 sequence: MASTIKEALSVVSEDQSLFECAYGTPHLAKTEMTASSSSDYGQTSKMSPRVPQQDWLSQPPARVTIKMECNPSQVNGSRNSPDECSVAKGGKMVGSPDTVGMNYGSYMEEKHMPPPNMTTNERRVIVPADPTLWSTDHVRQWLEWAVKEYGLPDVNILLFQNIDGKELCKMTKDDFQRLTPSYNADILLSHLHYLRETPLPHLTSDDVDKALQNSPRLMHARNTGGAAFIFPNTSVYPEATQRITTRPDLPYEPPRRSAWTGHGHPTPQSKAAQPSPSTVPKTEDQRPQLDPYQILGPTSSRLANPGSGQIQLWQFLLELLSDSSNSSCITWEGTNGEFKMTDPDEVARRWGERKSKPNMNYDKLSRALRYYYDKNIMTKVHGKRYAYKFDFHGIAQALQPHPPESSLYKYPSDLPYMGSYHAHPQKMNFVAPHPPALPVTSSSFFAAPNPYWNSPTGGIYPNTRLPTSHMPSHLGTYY
Method in brief: as §1

[5] = biological target: ELF1 (Homo sapiens, UniProt P32519 1-619)
Method in brief: as §1

[6] = biological target: T5, EHF (Homo sapiens, UniProt Q9NZC4 1-300)
T5 sequence: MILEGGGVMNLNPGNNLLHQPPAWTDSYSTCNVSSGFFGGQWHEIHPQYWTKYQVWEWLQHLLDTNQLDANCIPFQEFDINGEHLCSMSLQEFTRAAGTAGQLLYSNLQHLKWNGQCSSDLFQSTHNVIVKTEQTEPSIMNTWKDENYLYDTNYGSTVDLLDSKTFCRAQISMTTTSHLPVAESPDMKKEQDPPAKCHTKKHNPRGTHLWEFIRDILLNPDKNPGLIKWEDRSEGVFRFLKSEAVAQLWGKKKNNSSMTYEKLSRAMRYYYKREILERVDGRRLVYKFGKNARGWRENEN
Method in brief: as §1

[7] = biological target: SPI1 (Homo sapiens, UniProt P17947 1-270)
Method in brief: as §1

[8] = biological target: SPIB (Homo sapiens, UniProt Q01892 1-262)
Method in brief: as §1

[9] = biological target: T6, ELK3 (Homo sapiens, UniProt P41970 1-407)
T6 sequence: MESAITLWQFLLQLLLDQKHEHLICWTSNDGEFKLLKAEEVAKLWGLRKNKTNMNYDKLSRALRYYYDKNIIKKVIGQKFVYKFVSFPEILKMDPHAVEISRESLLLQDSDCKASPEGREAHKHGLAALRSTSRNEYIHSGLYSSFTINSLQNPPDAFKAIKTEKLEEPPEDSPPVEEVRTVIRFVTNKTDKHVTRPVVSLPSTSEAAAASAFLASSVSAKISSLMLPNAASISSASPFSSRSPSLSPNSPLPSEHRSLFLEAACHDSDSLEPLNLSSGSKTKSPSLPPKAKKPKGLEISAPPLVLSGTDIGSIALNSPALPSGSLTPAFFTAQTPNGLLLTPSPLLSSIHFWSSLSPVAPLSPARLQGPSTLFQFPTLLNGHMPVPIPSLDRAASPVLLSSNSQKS
Method in brief: as §1

SPIB, sequence (Q01892 whole entry): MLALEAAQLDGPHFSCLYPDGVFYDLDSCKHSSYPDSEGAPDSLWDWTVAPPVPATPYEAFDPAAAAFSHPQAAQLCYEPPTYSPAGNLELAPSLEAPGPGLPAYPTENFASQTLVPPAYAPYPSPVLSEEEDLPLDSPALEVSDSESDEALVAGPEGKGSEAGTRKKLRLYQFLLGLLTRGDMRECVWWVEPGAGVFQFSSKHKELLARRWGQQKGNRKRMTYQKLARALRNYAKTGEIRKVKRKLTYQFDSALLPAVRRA
ELF1, sequence (P32519 whole entry): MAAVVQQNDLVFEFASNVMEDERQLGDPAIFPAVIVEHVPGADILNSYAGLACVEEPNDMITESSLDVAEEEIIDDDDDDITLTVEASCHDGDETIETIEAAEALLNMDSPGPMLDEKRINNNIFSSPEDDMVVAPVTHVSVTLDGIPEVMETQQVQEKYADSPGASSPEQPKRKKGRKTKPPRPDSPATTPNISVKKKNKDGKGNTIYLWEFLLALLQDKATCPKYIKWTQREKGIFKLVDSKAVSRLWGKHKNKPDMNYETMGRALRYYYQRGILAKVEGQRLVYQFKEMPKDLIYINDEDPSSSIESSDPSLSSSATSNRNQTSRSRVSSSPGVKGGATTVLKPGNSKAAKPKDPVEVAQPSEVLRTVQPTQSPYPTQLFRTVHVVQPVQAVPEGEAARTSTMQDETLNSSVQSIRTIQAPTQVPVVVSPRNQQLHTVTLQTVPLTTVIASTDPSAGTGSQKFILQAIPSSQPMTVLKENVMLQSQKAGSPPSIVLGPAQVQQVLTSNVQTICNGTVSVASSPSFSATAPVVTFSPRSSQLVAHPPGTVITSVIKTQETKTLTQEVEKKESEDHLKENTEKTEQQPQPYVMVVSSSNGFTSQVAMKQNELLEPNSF

TAATAG was tested, and the binding signal [1] was 1.24 fold enrichment (6-mer frequency, TF over GST control), the binding signal [2] was 1.15 fold enrichment (6-mer frequency, TF over GST control) and the binding signal [3] was 1.09 fold enrichment (6-mer frequency, TF over GST control). For the same sequence, the binding signal [4] was 1.11 fold enrichment (6-mer frequency, TF over GST control), the binding signal [5] was 1.2 fold enrichment (6-mer frequency, TF over GST control) and the binding signal [6] was 1.25 fold enrichment (6-mer frequency, TF over GST control). For the same sequence, the binding signal [7] was 1.2 fold enrichment (6-mer frequency, TF over GST control), the binding signal [8] was 1.29 fold enrichment (6-mer frequency, TF over GST control) and the binding signal [9] was 1.06 fold enrichment (6-mer frequency, TF over GST control).
In the case of TATGAC, the binding signal [1] is reported as 1.31 fold enrichment (6-mer frequency, TF over GST control), the binding signal [2] is reported as 1.34 fold enrichment (6-mer frequency, TF over GST control) and the binding signal [3] is reported as 1.37 fold enrichment (6-mer frequency, TF over GST control). For the same sequence, the binding signal [4] was 1.31 fold enrichment (6-mer frequency, TF over GST control), the binding signal [5] was 1.34 fold enrichment (6-mer frequency, TF over GST control) and the binding signal [6] was 1.23 fold enrichment (6-mer frequency, TF over GST control). For the same sequence, the binding signal [7] was 1.27 fold enrichment (6-mer frequency, TF over GST control), the binding signal [8] was 1.4 fold enrichment (6-mer frequency, TF over GST control) and the binding signal [9] was 1.32 fold enrichment (6-mer frequency, TF over GST control).
For ATTTTT, the binding signal [1] was 1.14 fold enrichment (6-mer frequency, TF over GST control), the binding signal [2] was 1.14 fold enrichment (6-mer frequency, TF over GST control) and the binding signal [3] was 1.13 fold enrichment (6-mer frequency, TF over GST control). For the same sequence, the binding signal [4] was 1.1 fold enrichment (6-mer frequency, TF over GST control), the binding signal [5] was 1.14 fold enrichment (6-mer frequency, TF over GST control) and the binding signal [6] was 1.22 fold enrichment (6-mer frequency, TF over GST control). The binding signal [7] was 1.18 fold enrichment (6-mer frequency, TF over GST control), the binding signal [8] was 1.19 fold enrichment (6-mer frequency, TF over GST control) and the binding signal [9] was 1.12 fold enrichment (6-mer frequency, TF over GST control).
For TTGACA, the binding signal [1] was 1.38 fold enrichment (6-mer frequency, TF over GST control), the binding signal [2] was 1.37 fold enrichment (6-mer frequency, TF over GST control) and the binding signal [3] was 1.44 fold enrichment (6-mer frequency, TF over GST control). The binding signal [4] was 1.34 fold enrichment (6-mer frequency, TF over GST control), the binding signal [5] was 1.37 fold enrichment (6-mer frequency, TF over GST control) and the binding signal [6] was 1.29 fold enrichment (6-mer frequency, TF over GST control). For the same sequence, the binding signal [7] was 1.25 fold enrichment (6-mer frequency, TF over GST control), the binding signal [8] was 1.28 fold enrichment (6-mer frequency, TF over GST control) and the binding signal [9] was 1.28 fold enrichment (6-mer frequency, TF over GST control).
TTGCAT was tested, and the binding signal [1] was 1.5 fold enrichment (6-mer frequency, TF over GST control), the binding signal [2] was 1.43 fold enrichment (6-mer frequency, TF over GST control) and the binding signal [3] was 1.52 fold enrichment (6-mer frequency, TF over GST control). For the same sequence, the binding signal [4] was 1.37 fold enrichment (6-mer frequency, TF over GST control), the binding signal [5] was 1.39 fold enrichment (6-mer frequency, TF over GST control) and the binding signal [6] was 1.4 fold enrichment (6-mer frequency, TF over GST control). For the same sequence, the binding signal [7] was 1.44 fold enrichment (6-mer frequency, TF over GST control), the binding signal [8] was 1.38 fold enrichment (6-mer frequency, TF over GST control) and the binding signal [9] was 1.42 fold enrichment (6-mer frequency, TF over GST control).
In the case of CGTTTT, the binding signal [1] is reported as 1.16 fold enrichment (6-mer frequency, TF over GST control), the binding signal [2] is reported as 1.16 fold enrichment (6-mer frequency, TF over GST control) and the binding signal [3] is reported as 1.34 fold enrichment (6-mer frequency, TF over GST control). For the same sequence, the binding signal [4] was 1.36 fold enrichment (6-mer frequency, TF over GST control), the binding signal [5] was 1.17 fold enrichment (6-mer frequency, TF over GST control) and the binding signal [6] was 1.27 fold enrichment (6-mer frequency, TF over GST control). For the same sequence, the binding signal [7] was 1.29 fold enrichment (6-mer frequency, TF over GST control), the binding signal [8] was 1.32 fold enrichment (6-mer frequency, TF over GST control) and the binding signal [9] was 1.12 fold enrichment (6-mer frequency, TF over GST control).
With TAGCTC the binding signal [1] was 1.17 fold enrichment (6-mer frequency, TF over GST control), the binding signal [2] was 1.13 fold enrichment (6-mer frequency, TF over GST control) and the binding signal [3] was 1.2 fold enrichment (6-mer frequency, TF over GST control). The binding signal [4] was 1.11 fold enrichment (6-mer frequency, TF over GST control), the binding signal [5] was 1.18 fold enrichment (6-mer frequency, TF over GST control) and the binding signal [6] was 1.25 fold enrichment (6-mer frequency, TF over GST control). The binding signal [7] was 1.21 fold enrichment (6-mer frequency, TF over GST control), the binding signal [8] was 1.05 fold enrichment (6-mer frequency, TF over GST control) and the binding signal [9] was 1.28 fold enrichment (6-mer frequency, TF over GST control).
GCTATT was tested, and the binding signal [1] was 1.33 fold enrichment (6-mer frequency, TF over GST control), the binding signal [2] was 1.34 fold enrichment (6-mer frequency, TF over GST control) and the binding signal [3] was 1.36 fold enrichment (6-mer frequency, TF over GST control). For the same sequence, the binding signal [4] was 1.3 fold enrichment (6-mer frequency, TF over GST control), the binding signal [5] was 1.26 fold enrichment (6-mer frequency, TF over GST control) and the binding signal [6] was 1.39 fold enrichment (6-mer frequency, TF over GST control). For the same sequence, the binding signal [7] was 1.3 fold enrichment (6-mer frequency, TF over GST control), the binding signal [8] was 1.28 fold enrichment (6-mer frequency, TF over GST control) and the binding signal [9] was 1.39 fold enrichment (6-mer frequency, TF over GST control).
